PubChem BioAssay AID1159606 (Sanford-Burnham Center for Chemical Genomics, 2016)
In all, about 360,000 compounds went through this assay and about 7,300 (2%) were called active. This is one part of a sample in which actives are shown more often than they occur. Rule as the data show it: active = inhibition above about 50%; inactive = the rest.

Assay: blockers of TWEAK-induced Fn14 reporter activity – luciferase reporter cells, uHTS, primary screen (AID 1159606)
Settings: TWEAK-stimulated Fn14 reporter cells, luciferase luminescence, 8 h; at 10 µM; active compounds read high

inhibition, inactive:
CCOc1ccc(Nc2nc(Cl)nc(N3CCN(c4ccc(OC)cc4)CC3)n2)cc1 1.18%, CS(=O)(=O)Nc1cccc(-c2cn3ccccc3n2)c1 -6.02%, COc1ccc(C(=O)OCC(=O)Nc2cccc(C(C)=O)c2)cc1OC 11.4%, Cc1nc2cc(NCc3cccs3)ccc2n1C -6.1%, CN1CCN(c2ccc([N+](=O)[O-])c(Sc3nc4ccccc4[nH]3)c2)CC1 17%, CC(OC(=O)c1ccc2ccccc2n1)C(=O)c1ccccc1 (configuration not stated) -11.2%, N#CCC(=O)Nc1ccc(C(=O)OCC(=O)Nc2sc3c(c2C#N)CCCC3)cc1 -31.7%, CC(C)Nc1ncnc2c1ncn2[C@H]1CN(Cc2ccncc2)C[C@@H](CO)O1 -31.2%, O=C1CSC(=S)N1c1ccc(Cl)c(Cl)c1 49.6%, COc1cc(C(F)(F)F)nc2c(Br)c(C(C)(C)C)nn12 15.2%, O=C(Nc1cccc(S(=O)(=O)N2CCCC2)c1)c1cncc(Br)c1 13.2%, CCN(CC)C(=O)c1nc[nH]c1C(=O)N(C)Cc1ccccc1 6.48%, Cc1cc(C)c(C)c(S(=O)(=O)Nc2cccnc2)c1C -12.5%, COCc1cc(=O)[nH]c2cc(NC(=O)C(F)(F)F)c(C)cc12 6.5%, CCC(NC(=O)c1ccccc1NC(=O)c1ccccc1)C(=O)NNC(=O)CSc1nc2ccccc2o1 (configuration not stated) -0.91%, Cc1ccc(OCC(=O)Nc2ccc(NC(=O)c3cccs3)cc2)c(C)c1 -68.7%, CCCCN(CC)C(=O)C1CCCN(S(=O)(=O)c2cccc3nsnc23)C1 (configuration not stated) -6.36%, CCCCN1C(=O)CC(N2CCOCC2)C1=O (configuration not stated) -9.74%, CNS(=O)(=O)c1ccc(NC(=O)C2CC(=O)N(c3ccc(Cl)cc3)C2)cc1 (configuration not stated) 14.4%, COC(=O)CC1=NN(c2ccccc2)C(=O)C1 -14.8%, CC(C)NS(=O)(=O)c1ccc(NC(=O)c2cccnc2)cc1 -3.3%, CC(=O)Nc1c2c(nn1-c1cccc(C)c1)CSC2 -5.72%, O=C(CCC(=O)OCc1cccc(C(=O)Oc2ccccc2)c1)Nc1cccc2ccccc12 -15.2%, O=C(COc1ccc(S(=O)(=O)NCCc2ccccc2)cc1)N1CCCC1 11.6%, Cc1ccc(Cc2c(-c3ccccc3)nc3ccc(Cl)cn23)cc1 -20.8%, CSc1nnc(SCc2nc3sc(C(=O)O)c(C)c3c(=O)[nH]2)s1 15.4%, COc1ccc(C2CC(=O)C=C(NCC3CCCO3)C2)cc1 (configuration not stated) -25.7%, CC(=O)N1CCN(CC(C)(C)NS(=O)(=O)c2ccc(C)cc2)CC1 14%, COc1cc(N2C(=O)CC3(CCCC3)CC2=O)cc(OC)c1OC 15.3%, O=C(N/N=C/c1cc([N+](=O)[O-])ccc1O)/C(=C\c1cccs1)NC(=O)c1ccccc1 5.24%, O=C(CN(C(=O)c1csnn1)c1cccc(F)c1)NCc1ccc(F)cc1 0.95%, Cc1ccnc(N2C(=O)c3ccc([N+](=O)[O-])cc3C2=O)c1 5.4%, Cc1ccc(-n2c(SCC(=O)NCc3ccc4c(c3)OCO4)nnc2-c2cccnc2)c(C)c1 -9.21%, Nn1c(SCC(=O)Nc2ccc3c(c2)CCC3)nnc1C1CC1 1.14%, CCOC(=O)CSc1nnc(NC(=O)c2cccc(S(=O)(=O)N3CCCCC3)c2)s1 41.9%, COc1cccc(/C=C/C(=O)OCC(=O)N2CCCc3ccccc32)c1 -1.49%, Cc1ccc(-n2c(SCC(=O)N3c4ccccc4Sc4ccccc43)nnc2-c2ccncc2)cc1 20.4%, CC(Nc1nc(N2CCCC2)nc2ccccc12)c1ccccc1 (configuration not stated) -2.01%, CC1=NN(/C(=N\c2nnc(C)s2)Nc2ccccc2)[C@H](c2ccc(C)cc2)S1 -7.27%, CC(=O)N1Cc2cc(C(=O)NCc3cccc(F)c3)nc(-c3cccc(C4=CCCC4)c3)c2[C@H]1CCO -25.9%, CCOC(=O)C(C)n1nc(-c2ccccc2)c2ccccc2c1=O (configuration not stated) 7.15%, Cc1ccc(OCCCC(=O)Nc2ccc(N3CCOCC3)cc2)cc1 4.69%, FC(F)(F)Oc1ccc(-c2cn3cccnc3n2)cc1 -15.1%, Oc1ccc2nc(Cc3ccccc3)[nH]c2c1 -12.2%

inhibition, active:
COc1cc2[nH]c(=S)n(CCN3CCCCC3C)c(=O)c2cc1OC (configuration not stated) 77.3%, C(=N\Nc1ccc2ccccc2n1)/c1ccc2c(c1)OCO2 86.3%, COCCCNC(=O)Cc1ccc(-n2c(C)nc3cccnc32)cc1 84.3%, Cc1cc(Br)ccc1NC(=O)c1cnc(N2CCN(c3ccccn3)CC2)c2ccccc12 80.5%, CC(=O)Nc1cccc(C(=O)OCC(=O)c2ccc3c(c2)OCO3)c1 81.9%, c1ccc(-c2noc(-c3cccs3)n2)nc1 76.2%, O=C(Nc1ccc2ccccc2c1)Nc1ccc2snnc2c1 74.8%, S=c1[nH]nc(-c2cccnc2)n1/N=C/C(Cl)=C\c1ccccc1 55.4%, CC(=O)Nc1ccc(S(=O)(=O)Nc2ccc(N3CCCCC3)cc2)cc1 84.7%, COc1ccc(CC(=O)Nc2nc(-c3ccc(F)c(F)c3)cs2)cc1OC 59%, CN(c1ccccc1)S(=O)(=O)c1cc(C(=O)Nc2nc3ccccc3[nH]2)ccc1Cl 78.9%, O=C(c1[nH]ncc1-c1ccc(Cl)cc1)C1CO1 (configuration not stated) 66.5%, Cc1ccc(-n2ncc3c(N4CCN(c5ccc(F)cc5)CC4)ncnc32)c(C)c1 73%
